# Reference: PubChem BioAssay AID493168 (National Center for Advancing Translational Sciences (NCATS), 2011)
# Records with an inconclusive call do not appear. Values without a mark were called inactive. Active and inactive are the calls of the source. The call rests on the fitted dose curve; in most records, active means well fitted inhibition curve with a large enough effect; inconclusive means small, poorly fitted or top-dose-only effect, or effect the other way; inactive means flat fitted curve, though single readings scatter.
# Biological target: Ubiquitin carboxyl-terminal hydrolase 2 (Homo sapiens) (UniProt O75604)
# Sequence (O75604 whole entry, looked up): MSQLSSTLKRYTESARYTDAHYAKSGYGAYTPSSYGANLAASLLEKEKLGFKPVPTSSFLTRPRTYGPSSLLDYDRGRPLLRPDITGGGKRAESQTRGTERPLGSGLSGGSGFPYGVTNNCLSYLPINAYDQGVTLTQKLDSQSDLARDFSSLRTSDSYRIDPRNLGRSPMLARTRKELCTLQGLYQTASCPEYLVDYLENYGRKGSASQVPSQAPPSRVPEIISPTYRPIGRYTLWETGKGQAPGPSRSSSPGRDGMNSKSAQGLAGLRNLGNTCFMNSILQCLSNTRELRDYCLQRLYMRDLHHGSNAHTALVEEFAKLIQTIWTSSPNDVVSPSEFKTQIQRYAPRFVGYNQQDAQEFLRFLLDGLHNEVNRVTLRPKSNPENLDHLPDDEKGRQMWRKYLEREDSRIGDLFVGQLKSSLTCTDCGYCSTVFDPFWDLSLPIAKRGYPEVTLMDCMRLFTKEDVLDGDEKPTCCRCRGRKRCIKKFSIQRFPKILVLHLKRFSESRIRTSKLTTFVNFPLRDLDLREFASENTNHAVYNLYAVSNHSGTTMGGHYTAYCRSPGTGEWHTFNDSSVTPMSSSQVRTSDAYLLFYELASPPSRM
# Assay: Confirmation Assay for Inhibitors of Ubiquitin-specific Protease USP2a Using CHOP2 as the Reporter; further: nearly all actives have a fitted effect of over 55% in size;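 on activity change, negative = inhibition: plate controls were DMSO wells for no effect and full inhibition by NEM control for full effect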
# Conditions: USP2 core, Ub-CHOP2 coupled reporter fluorescence; series mostly up to 38.3 µM; activity change, negative = inhibition: at the top concentration
# Description: NIH Molecular Libraries Probe Centers Network [MLPCN] NIH Chemical Genomics Center [NCGC] MLSCN Grant: XO1-MH079852-01 PI Name: Nicholson, Ben. Progenra Inc, Malvern, PA NCGC Assay Overview: Homeostasis of cellular proteins is maintained through a combination of synthesis and degradation. The pathway that accounts for the majority of protein degradation is the ubiquitin-proteasomal pathway. Ubiquitin (Ub) is highly conserved in all cells and the generation of a multi-Ub chain typically targets proteins for degradation by the proteasome. However, ubiquitination is highly reversible and dynamic. Deubiquitination, the reverse process, is catalyzed through the action of enzymes referred to as isopeptidases or deubiquitinating enzymes (DUBs). This group of enzymes is collectively responsible for maintaining adequate pools of free ubiquitin and regulating the ubiquitination status of cellular proteins. The class of DUBs referred to as the ubiquitin-specific proteases (USP) family functions endoproteolytically to cleave Ub chains from a wide range of protein substrates. USP2a deubiquitinates fatty acid synthase (FASN) which has recently been identified as an emerging oncology target. To identify inhibitors of USP2a a cell-free assay was employed. […] The reporter enzyme chosen is an […] called CHOP2, which is activated when the Ub is cleaved by USP2. The free and now activated reporter can subsequently act on its reporter substrate. Thus, this coupled assay gives a fluorescent read-out at excitation/emission wavelengths of 485/531. The assay was developed by Progenra, Inc. and has been licensed for sale by LifeSensors, Inc. as Ub-CHOP2-Reporter-Kit (#PR1101).
# NCGC Assay Protocol Summary: The assay buffer, prepared fresh at the day of the assay, contains 20mM Tris-HCl pH 8.0, 2mM CaCl2, 2mM beta-Mercaptoethanol, 0.05% CHAPS. 3ul of 20nM (10nM final) USP2 core, which is stored on ice, is dispensed into a medium-binding black solid Kalypsys 1,536 well plate using the Kalypsys dispenser. The assay plate is then pinned with 23nL compound with the Kalypsys pintool in columns 5-48. The controls are pinned as follows: column 1 two-fold dilutions of 2M NEM in duplicate; column 2 2M NEM (final concentration 38.2mM); column 3&4 DMSO. The assay plate is incubated at RT for 30min. Subsequently, 1.5uL of 100nM (25nM final) Ub-CHOP2 and 1.5uL of 100nM (25nM final) Reporter Substrate (both stored on ice and protected from light) were dispensed into the plate using the Kalypsys dispenser. Plates were read after 60min RT incubation on a ViewLux (Perkin Elmer) plate reader using the following wavelengths Ex 485nm /Em 531nm. Data were normalized to the to AC100 inhibition (NEM). Concentration-response curves were fitted to the normalized data and the concentration-response curves were then classified based on curve quality (r2), response magnitude and degree of measured activity. The time zero reading was used to flag fluorescence artifacts. Keywords: ubiquitination, deubiquitination, proteases, profluorescent, MLSMR, MLPCN, NIH Roadmap, qHTS, NCGC
# Potency means the concentration at half of the fitted maximal effect.
Compound,"activity change, negative = inhibition",Potency
COc1ccc(NC(=O)c2c(C)nn(Cc3ccccc3Cl)c2Cl)cc1Cl,1.39%,
O=C1NC(=O)N(Cc2ccco2)C(=O)/C1=C/C=C/c1ccco1,,13.1 µM (active)
Cc1nn(Cc2ccc(Cl)cc2Cl)c(Cl)c1C(=O)Nc1ccc(OC(F)F)cc1,1.17%,
CC(=Nc1ccc2c(c1)CCC2)c1c(O)n(C)c(=O)n(C)c1=O,0.651%,
NC(N)=N/N=C/c1ccc(N(c2ccccc2)c2ccccc2)cc1,,16.5 µM (active)
COc1ccc(S(=O)(=O)Cc2ccc(C(=O)N3CCC4(CC3)OCCO4)o2)cc1,-0.023%,
O=c1[nH]c(=O)n(Cc2ccc(F)cc2)c(O)c1C=NCCCn1ccnc1,-3.8%,
O=C1NC(=S)N(c2ccccc2)C(=O)/C1=C/c1ccco1,,14.7 µM (active)
O=C(COc1ccc(S(=O)(=O)N2CCOCC2)cc1)N1CCN(Cc2ccc3c(c2)OCO3)CC1,0.801%,
Nc1ccc(S(=O)(=O)N2CCCCC2c2cccnc2)cc1 (stereo not drawn),5.3%,
O=C1CC(=O)N(Cc2ccccc2)C(=O)N1CCCCCCN1C(=O)CC(=O)N(Cc2ccccc2)C1=O,-1.12%,
O=C(O)c1cccc2c1NC(C(=O)O)C1CC(Sc3ccccc3[N+](=O)[O-])C(Cl)C21 (stereo not drawn),,7.36 µM (active)
CCCC1=C(C(=O)OCC)C2(C(=O)Nc3ccc(C)cc32)C(C#N)=C(N)O1 (stereo not drawn),3.9%,
CC1Oc2cc3c(-c4c(O)cc(O)c5c(O)c6c(cc45)OC(C)C(C)C6=O)c(O)cc(O)c3c(O)c2C(=O)C1C (stereo not drawn),,13.1 µM (active)
O=C1NC(=O)N(Cc2ccco2)C(=O)/C1=C/c1cccn1CCOc1ccccc1Cl,-3.58%,
OC(c1ccncc1)(c1ccc(F)cc1)c1ccc(F)cc1,-3.95%,
FC(F)(F)c1ccc2c(c1)N(CCCN1CCN(CCCl)CC1)c1ccccc1S2,0.492%,
O=c1[nH]c(=S)n(Cc2ccco2)c(O)c1C=NCc1cccs1,-18.4%,
